Source: PubChem BioAssay (National Center for Advancing Translational Sciences (NCATS))
RORg inh = blocks mouse ROR gamma transcriptional activity; AID 2551; 310,000 compounds, 5.4% hits; Drosophila S2 Gal4-RORgamma UAS-luciferase reporter, 20 h; P51450; Potency, µM (doses to about 53.6 µM), actives largely listed as inhibitors; further: nearly all actives have a fitted effect of over 60% in size
Target sequence (P51450 whole entry, looked up, the tested form may be a part): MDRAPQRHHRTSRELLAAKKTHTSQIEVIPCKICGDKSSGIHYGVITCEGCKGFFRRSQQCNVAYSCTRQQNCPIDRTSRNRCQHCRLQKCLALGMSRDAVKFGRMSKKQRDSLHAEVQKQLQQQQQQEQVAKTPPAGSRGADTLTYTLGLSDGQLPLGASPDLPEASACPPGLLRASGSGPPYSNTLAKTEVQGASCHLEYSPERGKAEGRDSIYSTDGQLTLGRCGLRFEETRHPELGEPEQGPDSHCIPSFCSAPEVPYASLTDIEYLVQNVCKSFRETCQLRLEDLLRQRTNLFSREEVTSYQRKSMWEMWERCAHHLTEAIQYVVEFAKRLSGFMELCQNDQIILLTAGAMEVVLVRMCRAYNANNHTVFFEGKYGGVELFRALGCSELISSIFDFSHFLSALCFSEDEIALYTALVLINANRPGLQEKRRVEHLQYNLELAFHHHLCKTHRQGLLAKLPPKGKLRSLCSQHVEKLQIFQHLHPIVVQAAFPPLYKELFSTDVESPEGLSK
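Drosophila Schneider cells stably carrying a metallothionein-driven Gal4 DBD–ROR gamma fusion and a UAS-Photinus luciferase reporter were exposed to compound for 1 hr, then induced with copper sulfate (700 uM final) for 20 hr at ambient temperature before luminescence reading.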
ATXN2 expr inh = inhibitors of ATXN2 expression | AID 1745845 | HEK-293 ATXN2-luciferase reporter, luminescence, 24 h | Potency, µM (series often up to 57 µM), hits mostly inhibitors | 360,000 compounds, 0.72% hits; further: nearly all actives have a fitted effect of over 55% in size
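qHTS (up to 57 uM final) was run with 24 h compound exposure of reporter cells at 37 °C. Each well was multiplexed: SteadyGlo luminescence measured ATXN2-luciferase expression after a fluorogenic Gly-Phe-AFC viability readout (25 uM final).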
VP16 counter = Gal4-VP16 reporter inhibition counter-screen. 310,000 compounds, 3.5% hits. Potency, µM (highest dose often 53.6 µM), hits mostly inhibitors. Drosophila S2 Gal4-VP16 UAS-luciferase, luminescence, 20 h;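 further: Gal4-VP16 expression switched on by copper sulfate through the metallothionein promoter; nearly all actives have a fitted effect of over 50% in size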
TGFb SMAD3 inh = inhibitors of TGF-b signaling; HepG2 CAGA-GFP TGF-b/SMAD3 reporter, GFP fluorescence, 18 h; TGF-beta stimulated, 500 pg/mL final; Potency, µM (top dose mostly 46.1 µM), hits mostly inhibitors; 410,000 compounds, 1.2% hits; AID 588855; further: nearly all actives have a fitted effect of over 65% in size
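GFP signal (ex488/em500-530) from TGF-beta-stimulated HEPG2 CAGA-GFP cells, 500 pg/mL final, 18 h at 37 degrees C in DMEM plus 1% FBS, normalized to unstimulated and DMSO-stimulated controls.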
HepG2 tox-1 = counter-screen for TGF-b inhibitors: cytotoxicity in HepG2 cells. HepG2 CAGA-GFP viability, ATP luminescence, 18 h. Potency, µM (series often up to 46.1 µM), most hits filed as cytotoxic. 410,000 compounds, 0.76% hits
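CellTiter-Glo luminescence gave cytotoxicity after 18 hours at 37 degrees C. The cells were HepG2 CAGA-GFP in 1% FBS DMEM, stimulated with 500 pg/mL TGF-beta after compound addition. %Activity was normalised to no-cell wells (complete cell-killing) and DMSO (no toxicity), and curves were fitted and classified.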
S2 tox = reduces viability in counter-screen for ATXN expression inhibitors | S2 cells (HEK-293 line with an ATXN2-luciferase reporter) viability, CellTiter-Fluor protease fluorescence, 24 h | Potency, µM (series often up to 56.7 µM), hits mostly cytotoxic | 400,000 compounds, 0.49% hits; further: nearly all actives have a fitted effect of over 40% in size
TGFb confirm = TGF-b pathway inhibition, cherry-pick retest; 1,600 compounds, 63% hits; HepG2 CAGA-GFP TGF-b reporter, GFP fluorescence, 18 h; cells stimulated with TGF-beta, 500 pg/mL; Potency, µM (doses to about 46.1 µM), actives largely listed as inhibitors; shares compounds with TGFb SMAD3 inh; AID 720534; further: nearly all actives have a fitted effect of over 65% in size
HepG2 tox-2 = counter-screen for TGF-b inhibitors: cytotoxicity in HepG2 cells. shares compounds with TGFb SMAD3 inh. Potency, µM (highest dose often 46.1 µM), usual class: inhibitors. 1,600 compounds, 27% hits. HepG2 CAGA-GFP viability, ATP luminescence, 18 h; cells stimulated with TGF-beta, 500 pg/mL; further: nearly all actives have a fitted effect of over 70% in size
TGFb CCL64 inh = TGF-b inhibition, CCL64 orthogonal assay; shares compounds with TGFb SMAD3 inh; CCL64 CAGA-GFP reporter, TGF-b stimulated, GFP fluorescence, 18 h; Potency, µM (series often up to 46.1 µM), most hits filed as inhibitors; 1,600 compounds, 41% hits; AID 720536; further: nearly all actives have a fitted effect of over 65% in size
COP TGFb inh = blocks TGF-b signaling in HepG2 COP reporter; Potency, µM (highest dose often 46.1 µM), actives largely listed as inhibitors; 1,600 compounds, 3% hits; shares compounds with TGFb SMAD3 inh; HepG2 COP-GFP TGF-b reporter, GFP fluorescence, 18 h; cells stimulated by added recombinant TGF-beta; further: nearly all actives have a fitted effect of over 70% in size
Numbers stand for hits; i = inactive; ? = inconclusive; nt = no result shown; [ ] = dose if it differs, or a comment. Sampled rows, rich in hits. Any-hit rate of the full collection: about 6.1%. The call rests on the fitted dose curve; in most records, active means well fitted curve in the direction sought with a large enough effect; inconclusive means small, poorly fitted or top-dose-only effect, or another doubt; inactive means no such curve, though single readings can be large; an effect the other way counts as inactive or inconclusive.

SMILES	RORg inh	ATXN2 expr inh	VP16 counter	TGFb SMAD3 inh	HepG2 tox-1	S2 tox	TGFb confirm	HepG2 tox-2	TGFb CCL64 inh	COP TGFb inh
COc1cccc(NC(=O)CCc2c(C)nc3ncnn3c2C)c1	nt	i	nt	i	i	i	nt	nt	nt	nt
Cc1ccc(CS(=O)(=O)Cc2ccc(C(=O)NCCc3ccc(Cl)cc3)o2)cc1	nt	nt	nt	i	i	nt	nt	nt	nt	nt
CCNC(=S)N1CCC(C(O)(c2ccccc2)c2ccccc2)CC1	i	i	i	i	i	i	nt	nt	nt	nt
O=C(c1ccc([N+](=O)[O-])s1)N1CCc2ccccc2C1	i	i	i	?	i	?	23.1µM	?	?	i
CC(C)[C@H](NC(=O)[C@H](CCC(N)=O)NC(=O)CNC(=O)[C@@H]1CCCN1C(=O)[C@H](Cc1ccc(O)cc1)NC(=O)CN)C(=O)O	i	nt	i	nt	nt	nt	nt	nt	nt	nt
COc1ccc(NC(=S)NNC(=O)COc2ccc(Cl)cc2Cl)cc1	?	i	i	i	i	i	nt	nt	nt	nt
O=C(NCCc1cccnc1)c1cc(COc2ccc(F)cc2Cl)on1	i	i	i	13µM	i	i	?	i	?	i
O=C(NC[C@@H]1CC[C@@H](Cc2ccc(-c3ccccc3)cc2)O1)Nc1ccc(Br)cc1	nt	?	nt	11.2µM	i	?	20.6µM	i	i	i
O=C(C[C@@H]1C/C=C\C[C@@H](Cc2ccc(F)cc2)C(=O)OC[C@@H](Cc2ccccc2)NC1=O)N[C@H](CO)Cc1ccccc1	nt	i	nt	?	i	i	i	i	i	i
Cc1nc2ccn(Cc3cccs3)c(=O)c2cc1C(=O)NCc1ccc(Br)cc1	nt	nt	nt	?	i	nt	nt	nt	nt	nt
NC(=S)NN=C1CCCCCCCCCC1	nt	?	nt	?	i	?	nt	nt	nt	nt
O=C(Nc1nc(-c2nc3ccccc3s2)cs1)c1ccco1	?	i	i	i	i	i	nt	nt	nt	nt
CC(=O)Nc1ccc(NC2=C/C(=N/S(=O)(=O)c3cccs3)c3ccccc3C2=O)cc1	7.08µM	15.8µM	5.01µM	5.01µM	6.31µM	10µM	2.59µM	3.26µM	9.2µM	5.17µM
Cc1ncsc1C(=O)Nc1nc2c(s1)CCCC2	i	i	i	i	i	i	nt	nt	nt	nt
CCc1ccccc1NC(=S)/N=C(\N)Nc1nc(C)c2cc(C)ccc2n1	2.82µM	i	3.16µM	?	i	?	4.11µM	i	?	i
CC(Oc1ccc(Br)cc1)C(=O)Nc1nnc(C2CC2)s1 (stereo not given)	nt	i	nt	i	i	i	nt	nt	nt	nt
O=S(=O)(Nc1cccc2cccnc12)c1ccccc1	2µM	8.9µM	3.5µM	7.1µM	i	?	23µM	?	12µM	i
O=C(c1cc(-c2ccccc2)n[nH]1)N1CCc2c([nH]c3ccccc23)C1c1ccccn1 (stereo not given)	?	?	i	20µM	i	?	15µM	?	?	i
Cc1ccc(-c2nc(Nc3ccc(O)cc3)c3ccccc3n2)cc1	i	i	i	?	i	i	?	?	15µM	i
CNC(=S)NCc1ccc2[nH]c(C)cc2c1	i	nt	i	i	i	i	nt	nt	nt	nt
O=C(CSc1nnc(-c2ccc(F)cc2)c2ccccc12)Nc1ccccc1	?	i	i	13µM	i	i	15µM	i	i	i
C=C(C)COc1ccc(-c2[nH]ncc2-c2ccc(OC)cc2)c(O)c1	11µM	nt	?	8.9µM	i	?	?	?	23µM	?
O=C(NCC(c1cccnc1)N1CCc2ccccc2C1)C(=O)Nc1ccc(F)cc1F (stereo not given)	nt	nt	nt	?	i	nt	nt	nt	nt	nt
O=C(N/N=C/c1cn(Cc2ccccc2)c2ccccc12)c1ccncc1	2.8µM	i	?	?	i	nt	1.2µM	2.3µM	i	i
COc1ccc(O[C@H]2C=C[C@@H](c3ccccc3)O[C@H]2COC(=O)CC/C(C)=N\O[C@@H](C)CN2CCCCc3nc(C)c(C)cc32)cc1	i[10 µM]	nt	i[10 µM]	nt	nt	nt	nt	nt	nt	nt
SMILES	RORg inh	ATXN2 expr inh	VP16 counter	TGFb SMAD3 inh	HepG2 tox-1	S2 tox	TGFb confirm	HepG2 tox-2	TGFb CCL64 inh	COP TGFb inh
COCc1cc(S(=O)c2ccc(Cl)cc2)nc(C)n1 (stereo not given)	4.5µM	i	?	?	i	?	?	?	7.3µM	i
CCCn1c(SCC(O)c2ccccc2)nc2ccccc21 (stereo not given)	nt	nt	nt	?	i	nt	nt	nt	nt	nt
O=C(NCCc1cccs1)C(c1ccccc1)c1ccccc1	i	nt	i	i	i	?	nt	nt	nt	nt
Nc1ncnc2c1ncn2[C@@H]1O[C@H](C(=O)NCc2ccc(OC(F)(F)F)cc2)[C@@H](O)[C@H]1O	nt	i	nt	?	i	i	?	i	i	i
O=C1Nc2ccccc2N=C(c2ccc3c(c2)OCO3)C1N(C(=O)c1ccnc2ccccc12)c1ccccc1 (stereo not given)	nt	i	nt	15.8µM	i	?	23.1µM	i	?	i
COc1ccccc1Cc1c(-c2ccc(F)cc2)nc2ccc(Br)cn12	nt	i	nt	10µM	i	?	?	?	?	i
Cc1cc(C)c(CN2CCN(C(=O)Cn3cnc4c(OCc5ccccc5)ncnc43)CC2)c(C)c1	nt	i	nt	12.6µM	i	?	3.66µM	?	?	i
O=[N+]([O-])c1c(NCCO)cc(N2CCCCCC2)c2nonc12	?	nt	i	i	i	?	nt	nt	nt	nt
COc1cc(/C=C/C(=O)c2ccc3c(c2)OCCO3)cc(Br)c1OCC(=O)N(C)C	i	20µM	?	3.98µM	i	28.2µM	3.66µM	3.26µM	20.6µM	i
Cn1c(=O)oc2cc(S(=O)(=O)N3CCCC(C(=O)NC4CCCc5ccccc54)C3)ccc21 (stereo not given)	?	?	0.1µM	0.56µM	i	?	?	?	i	i
Cc1ccc(NC(=O)c2cc(S(=O)(=O)N(C)C)ccc2N2CCCC2)cc1F	nt	i	nt	10µM	i	i	13µM	i	18.4µM	i
Cc1ccc(Cl)cc1NC(=O)c1cc2ccccc2cc1O	5.01µM	nt	2.82µM	3.55µM	i	i	2.59µM	7.31µM	4.11µM	i
O=C1Nc2ccccc2N=C(c2ccc3c(c2)OCO3)C1N(C(=O)c1ccc2ccccc2c1)C1CC1 (stereo not given)	nt	i	nt	13µM	i	?	23µM	?	16µM	i
COC(=O)C(C)CCCC(C)CCCC(C)CCCC(C)C (stereo not given)	i	nt	i	nt	nt	nt	nt	nt	nt	nt
COc1ccc2nc(N/C(N)=N/C(=S)Nc3c(C)cccc3C)nc(C)c2c1	i	nt	i	?	i	?	nt	nt	nt	nt
